Screens from PubChem.
In the library only some 3.2% were active in any assay of this set; here they are far more common.
Rv3671c protease: Rv3671c serine protease inhibitors, primary screen, biochemical, fluorescence polarization, M. tuberculosis H37Rv. P9WHR9. inhibition, % at 5.96 µM. 320,000 compounds, 0.048% hits. AID 2606, 2010; in the data active = inhibition above about 38%;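 also: extracellular domain of Rv3671c used as enzyme; 0% = enzyme with DMSO and 100% = no enzyme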
Mtb betalactam: beta-lactam sensitization of Mtb H37Rv, H37Rv. M. tuberculosis H37Rv growth with meropenem, percent inhibition. inhibition, % at 25 µM. 330,000 compounds, 0.27% hits. AID 434955, 2010; call rule not given here;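 also: growth measured after seven days incubation then overnight dye step; 0% = bacteria only wells and 100% = bacteria with antibiotic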
Mtb FBA inh: Mtb FBA enzyme inhibitors, primary screen, biochemical, fluorescence, strain H37Rv; Fructose-bisphosphate aldolase (Mycobacterium tuberculosis (strain ATCC 25618 / H37Rv)), …; purified M. tuberculosis FBA, fluorescence read-out; inhibition, % at 1 µM; 360,000 compounds, 2.3% hits; in the data active = inhibition above about 27%;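 also: 0% = vehicle and 100% = reference inhibitor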
SSB-PriA inh: inhibitors of Klebsiella pneumoniae PriA binding to SSB C-terminal tail, primary screen, biochemical, AlphaScreen; PriA–SSB C-terminal tail interaction (Klebsiella pneumoniae); AlphaScreen SSBct-PriA binding, biotinylated peptide; inhibition, % at 33 µM; 430,000 compounds, 0.6% hits; AID 1272365, 2023; in the data active = inhibition mostly above about 37%, no sharp cut-off; inactive = mostly below about 20%;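 also: plate controls were negative control peptide for no effect and reference peptide for full effect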
GDH-TPI inh: GDH-TPI coupling enzyme inhibitors, primary screen, artefact control for M. tuberculosis FBA inhibitor project, biochemical, absorbance, full deck; inhibition, % at 4.8 µM; 360,000 compounds, 1.2% hits; GDH-TPI coupled enzyme counterscreen, NADH absorbance; in the data active = inhibition above about 30%;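 also: 0% = DMSO wells and 100% = wells lacking the enzyme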
Mtb UGM inh: M. tuberculosis UGM enzyme inhibitors, primary screen, biochemical, fluorescence polarization, single point; AID 504406, 2011; 320,000 compounds, 0.06% hits; purified UGM, fluorescence polarization probe displacement; UDP-galactopyranose mutase (Mycobacterium tuberculosis (strain ATCC 25618 / H37Rv)), …; inhibition, % at 10 µM; in the data active = inhibition above about 10%, passing the limit was not always enough; inconclusive = no clear call, values can overlap the other calls
Target sequence (P9WIQ1 whole entry, looked up): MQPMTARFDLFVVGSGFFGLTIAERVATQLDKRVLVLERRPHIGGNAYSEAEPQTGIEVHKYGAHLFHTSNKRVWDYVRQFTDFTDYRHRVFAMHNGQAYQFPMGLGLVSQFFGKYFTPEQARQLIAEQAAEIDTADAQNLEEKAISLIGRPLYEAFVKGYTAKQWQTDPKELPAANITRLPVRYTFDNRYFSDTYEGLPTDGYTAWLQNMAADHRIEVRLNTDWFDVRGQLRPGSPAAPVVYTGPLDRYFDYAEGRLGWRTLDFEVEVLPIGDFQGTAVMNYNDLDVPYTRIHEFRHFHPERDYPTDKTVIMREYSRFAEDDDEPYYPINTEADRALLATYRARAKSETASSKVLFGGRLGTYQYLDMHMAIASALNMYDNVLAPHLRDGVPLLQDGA
* marks the source's active call; other numbers are inactive results; u = inconclusive; x = not tested or not shown; + = active, no number.

SMILES	Rv3671c protease	Mtb betalactam	Mtb FBA inh	SSB-PriA inh	GDH-TPI inh	Mtb UGM inh
Cc1ccc(C(=O)/C=C/N(C)C)cn1	-1	-11	-2	-18	31*	0
O=Cc1coc2c(ccc3ccccc32)c1=O	8	1	x	x	x	2
O=C(NCc1cnn2ccccc12)Nc1cccs1	x	x	x	21	x	x
O=C(CCS(=O)(=O)c1ccc(Cl)cc1)Nc1ccc2scnc2c1	x	x	x	-14	x	x
NC(=O)[C@@H]1CCCNc2c(I)cc([N+](=O)[O-])cc2C(=O)N[C@@H](CO)C(=O)N[C@@H](Cc2ccc(O)cc2)C(=O)N1	-6	-12	-2	2	21	0
CN(C)c1nccc(CNC(=O)COc2ncccn2)n1	x	x	x	1	x	x
COC(=O)c1c(NC(=O)CCCC(=O)O)sc2c1CCC2	-4	2	6	73*	18	2
CCOCC(=O)NC[C@](C)(OC)c1ccccc1F	x	x	x	-4	x	x
Cc1cccc2sc(N(CCCn3ccnc3)C(=O)c3ccco3)nc12	x	x	x	45*	x	x
CCN1CCN(C(=O)NCCn2nc(-c3ccncc3)cc2C)C(=O)C1=O	x	x	x	10	x	x
COc1ccccc1NC(=O)C(Sc1ccccc1)c1ccccc1 (stereo not given)	-9	-9	6	-48	2	2
Cc1cc(-c2ccc(C(=O)O)s2)cnc1N	2	3	+	-23	17	3
O=C(CSc1ccc2ccccc2n1)Nc1ccc(F)c(Cl)c1	x	x	x	-10	x	x
CCc1nnc(NC(=O)/C=C/c2ccco2)s1	-12	-3	-2	7	47*	2
CCc1cc2c(=O)n(-c3ccccc3)c(=S)[nH]c2s1	-2	-12	2	-6	32*	4
COc1cc(C=NNC(=O)c2ccc(NS(=O)(=O)c3cccs3)cc2)cc(Br)c1O	2	3	1	-2	52*	0
CCOC(=O)c1ccc2nc(NC(=O)c3cccc(NS(=O)(=O)c4ccc(F)cc4)c3)sc2c1	x	x	x	-14	x	x
COCCCn1c(SCc2nc(-c3ccc(Cl)cc3)no2)nc2ccccc2c1=O	x	x	x	-7	x	x
CCC(C)OC(=O)c1c(N)n(Cc2cccs2)c2nc3ccccc3nc12 (stereo not given)	-8	0	137*	-18	7	-2
Cn1ccc(C(=O)N(CCCN2CCOCC2)c2nc3c(F)cc(F)cc3s2)n1	x	x	x	-4	x	x
CCOc1ccccc1-c1n[nH]c(=S)o1	0	-6	11	-1	-2	3
COc1ccc(Cl)cc1NC(=O)CSc1ccc(NC(=O)C2CC2)nn1	x	x	x	-13	x	x
COc1ccc2cc(C(=O)NN=Cc3cc(OC)c(OC)c(OC)c3)[nH]c2c1	x	x	x	-1	x	x
CC(=O)Nc1ccc(S(=O)(=O)Nc2nc3ccccc3nc2Nc2ccc3ccccc3c2)cc1	-1	1	11	-7	14	0
CCN1CCN(Cc2c(O)ccc3c(C)cc(=O)oc23)CC1	3	0	+	-4	17	-5
SMILES	Rv3671c protease	Mtb betalactam	Mtb FBA inh	SSB-PriA inh	GDH-TPI inh	Mtb UGM inh
Cc1cc2cc(C(c3nnnn3CC3CCCO3)N3CCCc4ccccc43)c(=O)[nH]c2cc1C (stereo not given)	x	x	4	2	34*	x
CC[n+]1c(/C=C/N(C)c2ccccc2)oc2ccccc21	-1	-3	-1	5	68*	-3
O=C1NC(=O)/C(=C/c2ccccc2OCc2ccccc2)S1	-7	7	-1	-6	32*	2
COc1ccc(C2C=C(c3ccccc3)Nc3ncnn32)cc1 (stereo not given)	8	24	118*	-7	14	1
S=c1nc(-c2ccccc2)n(CCCn2ccnc2)c2c1CCCC2	1	2	1	-14	41*	3
COc1ccc2c(C)c(CC(=O)N3CCN(C(=O)C4COc5ccccc5O4)CC3)c(=O)oc2c1 (stereo not given)	2	3	144*	-16	12	-2
CCc1ccc(/C=C2/SC(N3CCOCC3)=NC2=O)cc1	7	-3	-3	-5	47*	-2
COc1ccc(-c2cc(=NCC(=O)O)c3ccccc3o2)cc1	-8	3	+	0	28	3
Oc1ccc(N=Cc2c[nH]c3ccccc23)cc1	x	x	x	46*	x	x
